The source of these data is the supplement of paper PMC12339681.

Where a name gives a salt, the structure may show the parent alone.

The test relates to PBMC-derived induced microglia-like cells (piMGLC). In words: synaptosome phagocytic index relative to DMSO control (fraction of DMSO); higher = more phagocytosis. The settings on record: concentration: 10 uM (2 uM for compounds listed in Table S2); pretreatment time: 24 h; assay time: 3 h.
Take `NC(=O)N1c2ccccc2C=Cc2ccccc21` [Carbamazepine]: the synaptosome phagocytic index worked out at 0.865. Regarding `CN1CCN(C2=Nc3ccccc3Oc3ccc(Cl)cc32)CC1` [Loxapine], the synaptosome phagocytic index was determined as 0.272.

For `COc1cc2ncnc(Nc3cccc(Cl)c3F)c2cc1OC(=O)N1CCN(C)C[C@H]1C` [Zorifertinib], the synaptosome phagocytic index was found to be 0.285. `CC(=O)Oc1ccccc1C(=O)O` [Aspirin]: the synaptosome phagocytic index amounted to 0.579. Turning to `Nc1cc(C(F)(F)F)c(-c2cc(N3CCOCC3)nc(N3CCOCC3)n2)cn1` [Buparlisib_(Hydrochloride)], the synaptosome phagocytic index turned out to be 0.429. In the case of `Nc1ncnc2c1ncn2[C@@H]1O[C@H](CO)[C@@H](O)[C@H]1O` [Adenosine] it was 0.51; in that of `CC(C)Cc1ccc([C@@H](C)C(=O)O)cc1` [(R)-(-)-Ibuprofen], 1.31; in that of `CS(=O)(=O)CCNCc1ccc(-c2ccc3ncnc(Nc4ccc(OCc5cccc(F)c5)c(Cl)c4)c3c2)o1` [Lapatinib_(ditosylate)], 0.126. For the compound `Cc1cc2c(s1)Nc1ccccc1N=C2N1CCN(C)CC1` [Olanzapine], the synaptosome phagocytic index was determined as 0.345. For `CC[C@H](COc1cccnc1C1CCN(C(=O)[C@@H](Cc2ccc(Cl)cc2Cl)NC(=O)N2CCCC2)CC1)N1CCCC1`, the synaptosome phagocytic index amounted to 0.292.

As for `CC(C(=O)O)c1ccc(-c2ccccc2)c(F)c1` (stereo unspecified) [Flurbiprofen], the synaptosome phagocytic index was found to be 0.64. As for `Cc1cc(-c2nncc3c(C(C)(C)C)c(OCc4ncnn4C)nn23)no1`, the synaptosome phagocytic index amounted to 0.814.

For `CCC(CC)O[C@@H]1C=C(C(=O)O)C[C@H](N)[C@H]1NC(C)=O` [Oseltamivir_acid], the synaptosome phagocytic index was found to be 0.782.

With `FC(F)(F)c1ccc(CNc2ccc(Cc3c[nH]c4ncc(Cl)cc34)cn2)cn1` [Pexidartinib_(hydrochloride)], the synaptosome phagocytic index is 0.976. The same measure for `CC(=O)Nc1ccc(C(=O)Nc2cc(-c3cccs3)ccc2N)cc1`: 0.416; for `CCc1c(C)[nH]c2c1C(=O)C(CN1CCOCC1)CC2` (stereo unspecified) [Molindone_(hydrochloride)]: 0.64; for `Cc1ccsc1C(=CCCN1CCC[C@@H](C(=O)O)C1)c1sccc1C` [Tiagabine_(hydrochloride)]: 1.28.

Regarding `Cc1nc2n(c(=O)c1CCN1CCC(c3noc4cc(F)ccc34)CC1)CCCC2O` (stereo unspecified) [Paliperidone], the synaptosome phagocytic index was determined as 0.852.

For the compound `CCC(=O)NCC[C@@H]1CCc2ccc3c(c21)CCO3` [Ramelteon], the synaptosome phagocytic index is 0.767.

In the case of `CNCCC(Oc1ccc(C(F)(F)F)cc1)c1ccccc1` (stereo unspecified) [Fluoxetine_(hydrochloride)], the synaptosome phagocytic index turned out to be 0.69. The same measure for `COc1cc(C(C)=O)ccc1OCCCN1CCC(c2noc3cc(F)ccc23)CC1` [Iloperidone]: 0.853; for `Clc1cccc(Cl)c1NC1=NCCN1` [Clonidine_(hydrochloride)]: 0.898; for `CCc1cc(Nc2nc(-c3ccc(-n4cnc(C)c4)c(F)c3)cs2)c(C)cc1C`: 0.666. As for `CCCC(CCC)C(=O)O` [Valproic_acid], the synaptosome phagocytic index came to 0.68. Consider `COc1cn(-c2ccc(-n3cccn3)cc2F)nc(-c2ccnn2-c2ccccc2)c1=O` [Balipodect], for which the synaptosome phagocytic index worked out at 0.835. For the compound `CCc1c2c(nc3ccc(OC(=O)N4CCC(N5CCCCC5)CC4)cc13)-c1cc3c(c(=O)n1C2)COC(=O)[C@]3(O)CC` [Irinotecan], the synaptosome phagocytic index stood at 0.692. In the case of `CC(=O)[C@H]1CC[C@H]2[C@@H]3CC=C4C[C@@H](OS(=O)(=O)O)CC[C@]4(C)[C@H]3CC[C@]12C` [Pregnenolone_monosulfate] it was 0.895; in that of `N#Cc1ccc(Cn2ccc(NC(=O)Cc3ccc(C4(C(F)(F)F)CC4)cc3)n2)nc1`, 1.06. As for `O=C(Oc1ccccc1C(=O)O)c1ccccc1O` [Salsalate], the synaptosome phagocytic index turned out to be 0.409.

As for `NC(=O)NO` [Hydroxyurea], the synaptosome phagocytic index amounted to 0.555.

Turning to `CCN1CCN(Cc2ccc(-c3cc4c(N[C@H](C)c5ccccc5)ncnc4[nH]3)cc2)CC1`, the synaptosome phagocytic index amounted to 0.0989.

On to `NCc1c[nH]c(=S)n1[C@H]1CCc2c(F)cc(F)cc2C1` [Nepicastat_(hydrochloride)], for which the synaptosome phagocytic index amounted to 0.936.

In the case of `CN(C)c1ncc(/C=C/c2nc3ccc(OCCF)cc3o2)s1`, the synaptosome phagocytic index was found to be 0.356.

Consider `CN1C(=O)[C@@H](NC(=O)c2n[nH]c(Cc3ccccc3)n2)COc2ccccc21`, for which the synaptosome phagocytic index turned out to be 1.15. As for `C.CN(C)C(=O)c1cc2cnc(Nc3ccc(N4CCNCC4)cn3)nc2n1C1CCCC1` [Ribociclib_succinate_hydrate], the synaptosome phagocytic index was determined as 0.195. As for `CNCCCN1c2ccccc2CCc2ccccc21` [Desipramine_hydrochloride], the synaptosome phagocytic index is 1.13.
